# tim23-1 inh = growth inhibitors of tim23-1 mutant yeast, primary screen, luminescence, uHTS. AID 463212, 2010. inhibition, % at 20 µM. S. cerevisiae tim23-1 growth, BacTiter-Glo luminescence, 24 h. hit rate 1.3% among 330,000;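 active = growth inhibition of the mutant yeast at or above 50%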;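 note: temperature-sensitive mutant grown at 25 °C; plate controls were DMSO-treated mutant yeast for no effect and medium wells lacking yeast for full effect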
# Mdm2-MdmX inh = inhibitors of human Mdm2-MdmX association, primary screen, cell-based, luminescence, split luciferase, SaOS-2, uHTS; Protein Mdm4 (Homo sapiens) + E3 ubiquitin-protein ligase Mdm2 (Homo sapiens), …; SaOS-2 split-luciferase Mdm2/MdmX complementation; inhibition, % at 8 µM; hit rate 3% among 330,000;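 active = inhibition of at least 50% at 8 µM in the primary screen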
# tim10-1 inh = growth inhibitors of tim10-1 mutant yeast, primary screen, luminescence, uHTS. S. cerevisiae tim10-1 ts strain growth, BacTiter-Glo, 24 h. inhibition, % at 20 µM. hit rate 2.2% among 330,000. AID 463190, 2010;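 active = inhibition of at least 40%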;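 note: mutant grown at 25 °C; 0% = DMSO wells with yeast and 100% = wells holding no yeast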
# MPTP inh = mitochondrial permeability transition pore inhibitors, primary screen, biochemical, isolated mouse mitochondria, absorbance | Ca2+ swelling absorbance, 30 min | inhibition, % at 10 µM | hit rate 1.4% among 360,000;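 active = inhibition of 50% or more, scaled per plate between neutral and stimulator controls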;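 note: 0% = DMSO wells given calcium and 100% = 1 mM EGTA wells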
# TIM10 inh = growth inhibitors of isogenic TIM10 control yeast, primary screen, counter-screen for tim10-1 yeast inhibitor project, luminescence, uHTS; S. cerevisiae TIM10 strain growth, BacTiter-Glo luminescence, 24 h; inhibition, % at 10 µM; hit rate 1.4% among 330,000; AID 463195, 2010;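 active = inhibition of 40% or more at the single tested concentration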;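 note: wild-type TIM10 isogenic control strain grown at permissive 25 °C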
# Mdm2-MdmX conf = Mdm2-MdmX complex disruptors, retested hits, confirmation, luminescence, single concentration | shares compounds with Mdm2-MdmX inh | Mdm2-MdmX binding, luminescent assay | inhibition, % at 8 µM | hit rate 55% among 10,000 | AID 489028, 2010; in the data active = inhibition above about 40%
# Full FLuc ctr = full-length luciferase signal inhibition, confirmation, counter-screen for Mdm2/MdmX interaction inhibitor project, cell-based, single concentration, SaOS-2. hit rate 77% among 6,200. SaOS-2 full-length luciferase counterscreen, luminescence. inhibition, % at 8 µM. shares compounds with Mdm2-MdmX inh. AID 504607, 2011;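 active = mean inhibition at 8 µM reaching about 37%, which flags the compound as non-specific, limit read from the data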;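 note: p53-null SaOS-2 cells with luciferase driven by a doxycycline-inducible promoter; compound on cells about two nights before reading with doxycycline added after day one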
# * = called active by the depositor; . = not tested or not shown. An excerpt weighted towards active compounds, which were near 6.3% of everything screened.
SMILES,tim23-1 inh,Mdm2-MdmX inh,tim10-1 inh,MPTP inh,TIM10 inh,Mdm2-MdmX conf,Full FLuc ctr
O=c1ccc2ccc(Oc3ccc([N+](=O)[O-])cc3[N+](=O)[O-])cc2o1,49.8,57.6*,16.5,.,19.1,60.0*,71.7*
CCOC1=C2CN(S(=O)(=O)c3ccc(C)cc3)C(c3cccc(Cl)c3)CC2NC(c2ccccc2)C1 (centres undefined),.,.,.,2.0,.,.,.
CC(=O)N(C)c1ccc(OCC(O)Cn2c3ccc(Cl)cc3c3cc(Cl)ccc32)cc1 (centres undefined),23.7,82.1*,38.7,0.6,39.2,44.6*,53.5*
Cc1ccc(CNC(=O)CN2NS(=O)(=O)c3ccccc3C2=O)cc1,.,.,.,-1.4,.,.,.
COc1cccc2c(SCC(=O)N/N=C/c3ccc(O)cc3O)cc(C)nc12,-2.5,53.6*,-0.5,-1.0,10.8,46.0*,65.4*
Nc1c(C(=O)NC2CCCC2)c2nc3ccccc3nc2n1/N=C/c1cccnc1,13.3,51.1*,15.9,2.5,-12.3,23.1,.
O=C(O)Cn1cc(/C=C/[N+](=O)[O-])c2ccccc21,7.1,12.1,-3.9,-0.9,0.4,.,.
COc1cccc(NC(=O)c2cccc(C(=O)Nc3cccc(OC)c3)n2)c1,8.5,17.3,5.0,0.8,-5.1,.,.
O=C(Nc1ccc(F)c(Cl)c1)C1Cc2c(-c3cccc(F)c3)ccnc2O1 (centres undefined),.,.,.,3.7,.,.,.
O=C(Cn1nnc(-c2ccccc2NC(=O)c2ccccc2F)n1)NCc1ccco1,-4.7,50.4*,9.2,4.2,-2.2,24.1,.
O=C(Oc1ccc(=O)n(-c2ccccc2)n1)c1ccc(F)cc1,12.4,25.7,10.2,0.6,21.2,.,.
C[C@@H]1COC(=O)[C@H](Cc2ccc(F)cc2)CC/C=C/C[C@@H](CC(=O)N[C@@H](CO)Cc2ccccc2)C(=O)N1,-5.6,15.9,1.0,0.4,7.7,.,.
OC(CN1CCN(c2ncc(C(F)(F)F)cc2Cl)CC1)c1ccccc1 (centres undefined),-137.0,-4.7,-47.9,-0.1,-36.8,.,.
C=CCn1c(NCCc2ccccc2)nc2c1c(=O)n(C)c(=O)n2C,-16.1,22.7,17.3,45.5,5.6,.,.
CCCCn1c(=O)[nH]c(=O)c2c1nc(-c1ccc(C(F)(F)F)cc1)n2C,9.9,16.2,12.5,7.4,10.8,.,.
N#C/C(=C(\O)Cc1ccccc1)c1nc2ccccc2[nH]1,3.6,54.8*,-16.0,-0.1,-9.4,9.9,.
COc1ccc(OC(F)(F)F)cc1CC1(C)C(=O)Nc2ccc(S(=O)(=O)NC3CCCCC3)cc21 (centres undefined),.,.,.,1.2,.,.,.
O=C1[C@@H]2Cc3c([nH]c4ccccc34)C(c3cccc(Br)c3)N2C(=O)CN1C1CCN(Cc2ccccc2)CC1 (some centres undefined),29.5,88.4*,19.8,-0.2,24.0,39.5,73.3*
O=S1(=O)CC(N2CCN(CCO)CC2)CN1Cc1cn(Cc2ccc(C(F)(F)F)cc2)nn1 (centres undefined),.,.,.,-0.4,.,.,.
COc1ccc2[nH]c(C(=O)N/N=C/c3ccc(OC)c(O)c3)cc2c1,4.3,56.4*,-6.2,1.5,-5.6,53.0*,67.4*
COc1ncc(-c2ccc3c(c2)S(=O)(=O)c2cccc(C(=O)NCc4ccco4)c2C3=O)cn1,-24.2,53.0*,-8.8,0.2,-17.0,19.9,.
Cc1cccc(NC(=S)N=Nc2c(O)n(C)c3ccc(S(=O)(=O)N4CCOCC4)cc23)c1,16.3,54.2*,15.5,1.3,20.2,53.8*,64.1*
O=C1N/C(=C\c2ccc(N3CCOCC3)c(F)c2)C(=O)N1Cc1ccccc1,-20.1,72.5*,7.8,-1.2,-14.5,40.2*,73.6*
COc1ncc(-c2ccc3c(c2)S(=O)(=O)c2cccc(C(=O)O)c2C3=O)cn1,-3.1,13.1,4.0,-2.1,1.4,.,.
O=C1[C@@H](Oc2ccccc2)[C@@H](c2ccncc2)N1c1ccccc1,30.7,53.0*,17.2,-2.3,-3.3,48.5*,47.7*
SMILES,tim23-1 inh,Mdm2-MdmX inh,tim10-1 inh,MPTP inh,TIM10 inh,Mdm2-MdmX conf,Full FLuc ctr
N/C(=N\OC(=O)CCC1CCCC1)c1ccncc1,2.9,-31.7,10.7,-0.5,13.0,.,.
O=[N+]([O-])c1c(Nc2ccc(O)cc2)cc(N2CCOCC2)c2nonc12,-9.8,50.7*,2.2,2.8,8.1,18.1,.
CN(Cc1cccc(F)c1)C(=O)C1CC(=O)N(Cc2ccco2)C1 (centres undefined),.,.,.,-1.5,.,.,.
CCN1CCN(Cc2ccc(NC(=O)c3ccc(C)c(NC(=O)c4nccn4C)c3)cc2C(F)(F)F)CC1,14.9,20.5,19.6,-1.1,16.4,.,.
CN(C)CCCNc1ncnc2oc(-c3ccccc3)c(-c3ccccc3)c12,-15.5,66.2*,-13.8,-2.3,3.5,39.2,64.1*
COc1ccc(OC)c(NC(=O)c2oc3ccccc3c2NC(=O)C2CC2)c1,1.1,57.9*,-1.5,1.4,-5.4,17.6,.
S=C(Nc1ccccc1)Nc1nc2ccccc2n1CCOc1ccc(Cl)cc1,15.4,83.7*,17.5,3.2,7.3,41.3*,67.8*
Oc1cccc(-c2nc3c4c(ncn3n2)-c2ccccc2CC42CCCC2)c1,16.8,58.3*,18.8,10.8,2.0,7.2,.
CCCNC(=O)C1(C)CCN1C(=O)c1cc(C)n(C)n1 (centres undefined),.,.,.,0.1,.,.,.
CCc1cc2cc3c(cc2nc1SCC(=O)Nc1cc(C)on1)OCO3,-21.1,81.4*,29.7,-0.9,-16.2,8.2,.
CN1CCN(c2ncnc3c2ncn3[C@H]2CN(Cc3ccc(Cl)cc3)C[C@@H](CO)O2)CC1,.,.,.,-0.1,.,.,.
COc1ccc(C2CC(=O)c3cnc(NC(=O)c4ccccc4)nc3C2)c(OC)c1 (centres undefined),-1.4,57.6*,23.1,4.1,-13.5,41.0*,70.7*
O=C1[C@@H](Oc2ccccc2)[C@@H](c2ccccc2)N1c1cccnc1,.,.,.,-0.7,.,.,.
CC[C@H]1CC2CN3CCc4c([nH]c5c([C@H]6C[C@H]7[C@H](CC)CN(C)[C@@H](Cc8c6[nH]c6ccccc86)[C@H]7C(=O)OC)c(OC)ccc45)C(C(=O)OC)(C2)C13,-25.9,93.2*,6.5,.,3.5,83.0*,36.8*

# Screening data: PubChem BioAssay, Sanford-Burnham Center for Chemical Genomics
